Here are results for 23 molecules from PubChem BioAssay (NCATS).

Unmarked numbers belong to inactive results. Records with an inconclusive call do not appear. Calls of active or inactive are those of the source. The call rests on the fitted dose curve; in most records, active means well fitted curve in the direction sought with a large enough effect; inconclusive means small, poorly fitted or top-dose-only effect, or another doubt; inactive means no such curve, though single readings can be large; an effect the other way counts as inactive or inconclusive.

Experiment [1] in a line: Primary fluorescence-based thiol-reactive (MSTI) qHTS assay for identification of artifact compounds. (AID 1845221). Further: nearly all actives have a fitted effect of over 65% in size. Further: potency means the concentration at half of the fitted maximal effect.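 On activity change, negative = thiol reactive: series mostly up to about 54 µM; thiol-reactive compounds lower the probe fluorescence signal.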 A digest of the protocol:
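Probe: MSTI 4 uM, PBS pH 7.4, 2% DMSO. Incubation 1 h, RT, light-protected. Readout fluorescence 525/598 nm.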
(In general: qHTS replaces the single test concentration by a dilution series.)

Experiment [2] concerns Nanoluciferase (engineered Oplophorus gracilirostris luciferase). The experiment can be described thus: Primary Nanoluciferase (NLuc) qHTS assay for identification of artifact compounds. (AID 1845222).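 Further: NLuc secreted into diluted conditioned medium of S16 cells; series mostly up to about 54 µM; 0% = DMSO and -100% = no enzyme.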 A digest of the protocol: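 Using secreted nanoluciferase in S16 culture medium (0.22 um filtered, 1:55 dilution), compounds were preincubated 15 min at RT. Signal was generated with Nano-Glo reagent (1:100) over 5 min.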

The nature of experiment [3]: Primary redox qHTS assay for identification of artifact compounds. (AID 1845223).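 Further: 0% = DMSO and 100% = reference compound.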 A digest of the protocol: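 Amplex Red (25 uM) and HRP (250 mU/mL) in HBSS, with compounds for 15 min, then 250 uM DTT for 30 min, room temperature, dark. Fluorescence 525/598 nm read; normalized to DMSO and 10 uM DA3003; Hill fit.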

For `CO[C@H]1C=C2C(CC[C@H](O[C@@H]3O[C@H](CO)[C@@H](O)[C@@H](O)[C@H]3O)C2(C)C)[C@]2(C)CC[C@]3(C)C([C@H](C)C(O)C(C=C(C)C)O[C@@H]4O[C@H](CO)[C@@H](O)[C@@H](O)[C@H]4O)CC[C@@]3(C)C12` (some centres undefined), the activity change, negative = thiol reactive in experiment [1] was 133% [at 11.5 µM]. Also, the activity, negative = inhibition in experiment [2] is 4.54% [at 11.6 µM].
For the molecule `COc1cc(/C=C/C(=O)OC(C)(C)C(OC2OC(CO)C(O)C(O)C2O)C(=O)OCc2ccc(OC3OC(CO)C(O)C(O)C3O)cc2)ccc1O` (centres undefined), the Potency entry in experiment [1] and in experiment [2] was “inactive” each time.
With `C[C@@H]1O[C@@H](O[C@H]2[C@H](O[C@H]3CO[C@@H](O[C@H]4CC[C@@]5(C)C(CC[C@]6(C)C5CC[C@]57OC[C@@]8(CC[C@](C)(CO)CC85)[C@H](O)C[C@]76C)C4(C)C)[C@H](O[C@@H]4O[C@H](CO)[C@@H](O)[C@H](O)[C@H]4O)[C@H]3O)O[C@H](CO)[C@@H](O)[C@@H]2O)[C@H](O)[C@H](O)[C@H]1O` (some centres undefined), the activity change, negative = thiol reactive in experiment [1] was 26.5% [at 11.5 µM]. Further, in experiment [2], the activity, negative = inhibition is -0.449% [at 11.6 µM].
The matching figures for `O=C(OCc1cccc(O)c1O[C@@H]1O[C@H](CO)[C@@H](O)[C@H](O)[C@H]1O)C1(O)C(=O)C2C=CC1C1C=CC(=O)C(O)(C(=O)OCc3cccc(O)c3O[C@@H]3O[C@H](CO)[C@@H](O)[C@H](O)[C@H]3O)C21` (some centres undefined): 11.6% [at 11.5 µM] and 1.93% [at 11.6 µM].
On to `C=C1CC[C@H]2[C@@](C)(CCC(O)[C@@]2(C)CO)[C@@H]1C/C=C(/C(=O)O)C(O)CO` (some centres undefined), for which, in experiment [1], the Potency is 6.56 µM (active). The Potency result in experiment [2] and in experiment [3] was “inactive” throughout.
In the case of `Cc1cc(C)cc(NC(=O)Cc2ccc(OC(C)(C)C(=O)O)cc2)c1`, the Potency entry in experiment [1] and in experiment [2] was “inactive” throughout.
Consider `CC(C)N(C[C@H]1O[C@@H](n2cnc3c(N)ncnc32)[C@H](O)[C@@H]1O)C1CC(CCc2nc3ccc(C(C)(C)C)cc3[nH]2)C1` (some centres undefined), for which the Potency result in experiment [1], in experiment [2] and in experiment [3] was “inactive” in each case.
In the case of `COc1cccc(-n2nc(C(=O)O)cc2-c2ccc(C3CCCCC3)c(Cl)c2)c1`, the Potency entry in experiment [1], in experiment [2] and in experiment [3] was “inactive” in each case.
As for `CON(C)C(=O)N1N=C(c2cc(F)ccc2F)S[C@@]1(CCCN)c1ccccc1`, the Potency result in experiment [1] and in experiment [2] was “inactive” in each case.
As for `Cc1c(-c2ccnn2C)cc(C(=O)NCc2ccc(S(C)(=O)=O)cn2)c(=O)n1-c1cccc(C(F)(F)F)c1`, the Potency result in experiment [1] and in experiment [2] was “inactive” throughout.
Consider `COCCCNCC1COc2ccccc2O1` (centres undefined), for which the Potency result in experiment [1], in experiment [2] and in experiment [3] was “inactive” in each case.
Take `CC(C)CNC(=O)/C=C/CCCCc1ccc2c(c1)OCO2`: the Potency result in experiment [1] and in experiment [2] was “inactive” throughout.
As to `O=S(=O)(NC1CCNCC1)c1cc(S(=O)(=O)c2ccccc2)ccc1C(F)(F)F`, the Potency entry in experiment [1], in experiment [2] and in experiment [3] was “inactive” throughout.
With `COc1c(C)c2c(c(O)c1C/C=C(\C)CC/C=C(\C)CCC(=O)O)C(=O)OC2`, the Potency entry in experiment [1], in experiment [2] and in experiment [3] was “inactive” in each case.
`OC[C@H]1O[C@@H](Oc2cc(O)cc(-c3cc4ccc(O)cc4o3)c2)[C@H](O)[C@@H](O)[C@@H]1O`: the Potency in experiment [1] was 5.19 µM (active). Further, the Potency entry in experiment [2] and in experiment [3] was “inactive” each time.
As to `C[C@@H]1O[C@@H](OC[C@H]2O[C@@H](OCCc3ccccc3)[C@H](O)[C@@H](O)[C@@H]2O)[C@H](O)[C@H](O)[C@H]1O`, in experiment [1], the Potency was 2.6 µM (active). For the same molecule, the Potency entry in experiment [2] was “inactive”.
`CC1(C)CCC(C)(C)c2cc3c(cc21)Sc1ccccc1N=C3c1ccc(C(=O)O)cc1`: the Potency result in experiment [1], in experiment [2] and in experiment [3] was “inactive” each time.
Turning to `C(#Cc1cccc(CN2CCOCC2)c1)CCN1CCCCC1`, the Potency entry in experiment [1], in experiment [2] and in experiment [3] was “inactive” each time.
As for `CC(=O)N1c2ccccc2C2(O)CC3C(=O)NC(CC(C)C)C(=O)N3C12` (centres undefined), the Potency entry in experiment [1], in experiment [2] and in experiment [3] was “inactive” each time.
As to `COc1cc(O[C@@H]2O[C@H](CO)[C@@H](O)[C@H](O)[C@H]2O)c(CCC(=O)OC[C@H]2O[C@@H](Oc3cc(OC)c(C4OC(=O)C(C)(O)C4O)cc3CCC(=O)O)[C@H](O)[C@@H](O)[C@@H]2O)cc1C1OC(=O)C(C)(O)C1O` (some centres undefined), in experiment [1], the activity change, negative = thiol reactive was 56% [at 11.5 µM]. Moreover, the activity, negative = inhibition in experiment [2] is 0.289% [at 11.6 µM]. The redox activity (% of DA3003) in experiment [3] was -16.2% [at 11.5 µM].
Turning to `CCN(c1cc(C#CCN2CCOCC2)cc(C(=O)NCc2c(C)cc(C)[nH]c2=O)c1C)C1CCC(N(C)CCOC)CC1` (centres undefined), the Potency entry in experiment [1] and in experiment [2] was “inactive” throughout.
On to `C=C(C)[C@@H]1CC[C@](C)(O)[C@@H](OC(=O)c2ccccc2)C1`, for which the Potency entry in experiment [1], in experiment [2] and in experiment [3] was “inactive” in each case.
Consider `O=C1CC(c2ccc([N+](=O)[O-])cc2)=NN1c1ccccc1`, for which the Potency in experiment [1] was 4.74 µM (active). The Potency result in experiment [2] and in experiment [3] was “inactive” in each case.
